Laboratory results from ChEMBL document CHEMBL1961873, “Compounds: GSK PKIS; Assays: Nanosyn kinase panel” (2012).

Each compound was assayed against cAMP-dependent protein kinase catalytic subunit alpha (Homo sapiens) (UniProt P17612). Conditions: at 1 µM.

Structure (SMILES) | inhibition [%]
Fc1cccc(COc2ccc(Nc3ncnc4cc(-c5ccc[nH]5)sc34)cc2Cl)c1 | -0.52
CCN1CCC(CC(=O)Nc2n[nH]c3nc(-c4cccs4)c(Br)cc23)CC1 | 1.75
NC(=O)c1ccc(-c2nc(-c3ccccn3)c(-c3ccc4c(c3)OCO4)[nH]2)cc1 | 2.8
CCn1c(-c2nonc2N)nc2c(C#CC(C)(C)O)nc(OC[C@@H](N)c3ccccc3)cc21 | 79.3
CCn1c(-c2nonc2N)nc2cncc(C(=O)N3CC[C@H](N)C3)c21 | 82.2
Cc1ccc(NC(=O)c2ccnc(N3CCCC3)c2)cc1-c1ccc(C(=O)NCC2CC2)cc1 | -0.65
COc1cc(C)c(NC(=O)CN(C)C)cc1Nc1nc(Nc2cccc(F)c2C(N)=O)c2cc[nH]c2n1 | -0.43
CCn1c(-c2nonc2N)nc2cnc(Oc3cccc(NC(=O)c4ccc(OCCN5CCOCC5)cc4)c3)cc21 | 65.8
Nc1nc(-c2ccc3c(c2)C(=Cc2cc(Br)c(O)c(Br)c2)C(=O)N3)cs1 | -0.7
COc1ccc(-c2ccncc2)cc1C(N)=O | 3.05
CC1=C(C(=O)Nc2ccc3[nH]ncc3c2)C(c2ccc(Cl)c(Cl)c2)CC(=O)N1 (configuration not stated) | 43.1
Fc1cccc(COc2ccc(Nc3ncnc4sc(-c5cccs5)cc34)cc2Cl)c1 | 1.04
CN1CCC(C(=O)Nc2n[nH]c3nnc(-c4ccccc4)cc23)CC1 | 1.51
Cc1nn(C)c2cc(N(C)c3ccnc(Nc4cccc(S(N)(=O)=O)c4)n3)ccc12 | 6.18
COC(=O)Nc1nc2cc(Oc3ccc(NC(=O)Nc4cccc(C(=O)O)c4)cc3)ccc2[nH]1 | 0.18
CS(=O)(=O)CCNCc1nc(-c2ccc3ncnc(Nc4ccc(F)c(Cl)c4)c3c2)cs1 | 1.29
CS(=O)(=O)CCNCc1ccc(-c2ccc3ncnc(Nc4ccc(OCc5ccccc5)c(Cl)c4)c3c2)o1 | 1.12
COC(=O)Nc1nc2cc(Oc3cccc(NC(=O)Nc4cc(C(F)(F)F)ccc4F)c3)ccc2[nH]1 | 4.75

What follows are compounds tested against Protein kinase C alpha type (Homo sapiens) (UniProt P17252). Conditions: at 0.1 µM.

Structure (SMILES) | inhibition [%]
COc1ccc(-c2coc3ncnc(N)c23)cc1 | 0.29
Cc1cc(O)cc(C)c1/C=C/c1cncc(-c2nn[nH]n2)c1 | -2.41
NCc1ccc(-c2nc(-c3ccc(Cl)c(O)c3)c(-c3ccncc3)[nH]2)cc1 | 0.75
Cc1ccc(C(=O)NC2CCCCC2)cc1-c1ccc(C(=O)NCC2CC2)cc1 | 0.96
COc1cccc(-n2ncc3c(N/N=C/c4cccc(F)c4)ncnc32)c1 | -3.02
[O-][S+]1CCN(Cc2ccc(-c3ccc4ncnc(Nc5ccc(OCc6ccccc6)c(F)c5)c4c3)o2)CC1 | 0.47
COc1cc2c(cc1Nc1nc(N3CCc4ccccc43)c3cc[nH]c3n1)N(C(=O)CN(C)C)CC2 | 0.7
COc1cc2ncn(-c3cc(OCc4ccccc4Cl)c(C(N)=O)s3)c2cc1OC | 0
COc1ccccc1Nc1ncc(-c2ccccc2)o1 | 0.95
c1cnn2ncc(-c3ccnc(Nc4ccc5c(c4)OCCO5)n3)c2c1 | 2.47
CS(=O)(=O)CCN(CC#N)Cc1ccc(-c2ccc3ncnc(Nc4ccc(OCc5cccc(F)c5)c(Cl)c4)c3c2)o1 | -3.93
CS(=O)(=O)CCNCc1ccc(-c2ccc3ncnc(Nc4ccc(OCc5cccc(F)c5)c(C(F)(F)F)c4)c3c2)o1 | 1.25
COc1ccc(-c2nn3ncccc3c2-c2ccnc(Nc3ccc(Cl)c(C(F)(F)F)c3)n2)cc1 | 0.22
CCn1c(-c2nonc2N)nc2ccncc21 | 0.39
Nc1ncnc2occ(-c3ccc(NC(=O)Nc4cccc(C(F)(F)F)c4)cc3)c12 | 0.88
CC(C)=Cc1cccc2c1/C(=N/Nc1ccc(S(N)(=O)=O)cc1)C(=O)N2 | 0.96
Fc1cccc(COc2ccc(Nc3ncnc4cc(-c5ccc[nH]5)sc34)cc2Cl)c1 | -3.29
CCN1CCC(CC(=O)Nc2n[nH]c3nc(-c4cccs4)c(Br)cc23)CC1 | -0.16
NC(=O)c1ccc(-c2nc(-c3ccccn3)c(-c3ccc4c(c3)OCO4)[nH]2)cc1 | 1.23
CCn1c(-c2nonc2N)nc2c(C#CC(C)(C)O)nc(OC[C@@H](N)c3ccccc3)cc21 | -2.77
CCn1c(-c2nonc2N)nc2cncc(C(=O)N3CC[C@H](N)C3)c21 | 5.69
Cc1ccc(NC(=O)c2ccnc(N3CCCC3)c2)cc1-c1ccc(C(=O)NCC2CC2)cc1 | -2.31
COc1cc(C)c(NC(=O)CN(C)C)cc1Nc1nc(Nc2cccc(F)c2C(N)=O)c2cc[nH]c2n1 | 1.34
CCn1c(-c2nonc2N)nc2cnc(Oc3cccc(NC(=O)c4ccc(OCCN5CCOCC5)cc4)c3)cc21 | 3.09
